# Reference: PubChem BioAssay
# Results filed as inconclusive are left out. Active and inactive are the calls of the source.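 How the source made its calls, unless noted: active means normalized viability below 100% at a tested concentration; inactive means the rest.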
# Columns and labels:
# [1] = growth inhibition of DIPG glioma cells, dose response, cell-based, SU-DIPG-XVII, MIPE5.0, CellTiter-Glo, qHTS (AID 1347060; cut-off not given, nearly all actives have AC50 up to about 26 µM;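 further: cells exposed to compound for 48 hours before viability readout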); conditions: SU-DIPG-XVII viability, CellTiter-Glo ATP luminescence
# [2] = growth inhibition of DIPG glioma cells, dose response, cell-based, JHH-DIPG-1, MIPE4.0, CellTiter-Glo, qHTS (AID 1347062; cut-off not given, nearly all actives have AC50 up to about 27 µM); conditions: JHH-DIPG-1 viability, CellTiter-Glo ATP luminescence
# [3] = growth inhibition of DIPG glioma cells, dose response, cell-based, SU-DIPG-XIII, MIPE5.0, CellTiter-Glo, qHTS (AID 1347064; cut-off not given, nearly all actives have AC50 up to about 23 µM;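 further: cells exposed to compound for 48 hours before the viability read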); conditions: SU-DIPG-XIII viability, CellTiter-Glo ATP luminescence
# [4] = viability loss in pontine glioma line – cell-based, SU-DIPG-XXV, MIPE5.0, CellTiter-Glo, qHTS, dose response (AID 1347065; cut-off not given, nearly all actives have AC50 up to about 26 µM;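 further: cells exposed to compound for 48 hours before ATP readout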); conditions: CellTiter-Glo ATP luminescence
# [5] = JHH-DIPG-1 glioma cell viability, MIPE5.0 library, CellTiter-Glo luminescence, qHTS (AID 1347067; cut-off not given, nearly all actives have AC50 up to about 26 µM;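 further: cells exposed to compound for 48 hours before readout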); conditions: JHH-DIPG-1 glioma viability, CellTiter-Glo ATP luminescence
# [6] = SU-DIPG-XXV glioma cell viability, MIPE5.0 library, qHTS (AID 1347068; cut-off not given, nearly all actives have IC50 up to about 30 µM;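 further: cells exposed to compound for 48 hours before viability readout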)
# [7] = sensitizers of A549 cells to miR-34 induction, primary screen, imaging, A549 dox-inducible miR-34, nuclei and caspase counts (AID 1347080;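 active means compounds whose cell count with miR-34 switched on is under 0.7 times the count with it off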); conditions: A549 miR-34 inducible, Hoechst nuclei count, 48 h
# [8] = modifiers of HSF1 nuclear foci, imaging, Selleck Cancer Library (AID 1347162; in the data active means plate-normalised HSF1 focus index below about 0.46); conditions: human cells, at 10 µM; SSMD: measured here: HSF1 foci SSMD mean; cell count: measured here: cell number; plate-normalised HSF1 focus index: stronger effect = lower value
# [9] = survival rescue of mitochondrial mutant cells in low glucose, primary screen, MELAS cybrids, Rieske KO mouse fibroblasts, CellTiter-Glo (AID 1508586;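 active means mean z-score across replicates of 1.96 or higher in either the MELAS or the Rieske mutant cell line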;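 further: z relative to plate mean and SD of compound and empty wells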)
# [10] = ovarian cancer cell viability with rucaparib, profiling panel, oncology-focused library, rucaparib conditional (AID 1508598); conditions: patient-derived ovarian cancer cells, CellTiter-Glo viability, 144 h, stronger effect = lower value
structure (smiles),measurement,setting,value
COc1cc(Nc2ncc3c(n2)-c2ccc(Cl)cc2C(c2c(F)cccc2OC)=NC3)ccc1C(=O)O,AC50,[1],0.148 µM (active)
same,outcome,[2],inactive
same,AC50,[3],8.33 µM (active)
same,AC50,[4],0.0934 µM (active)
same,AC50,[5],8.33 µM (active)
same,IC50,[6],3.72 µM (active)
same,fold change,"[7]; stronger effect = lower value, cell number ratio, induced over uninduced",1.23 (inactive)
same,fold change,[7]; measured here: relative caspase fold change +Dox/-Dox,1.04
same,cell count,"[7]; measured here: total cells with miR-34 induction, stronger effect = lower value",1850
same,cell count,[7]; measured here: total cells without miR-34 induction,1510
same,SSMD,[8],2.08
same,cell count,[8],6720
same,plate-normalised HSF1 focus index,[8],1.13 (inactive)
same,z-score,"[9]; MELAS cybrid survival, CellTiter-Glo 48 h, stronger effect = higher value",-0.56 (inactive)
same,z-score,"[9]; Rieske KO mouse fibroblast survival, CellTiter-Glo 72 h",0.925
same,viability,"[10]; at 0.000305 µM, OCI-C5x cells, with rucaparib 10 µM, 100% = cells with rucaparib alone",94.6% (active)
same,viability,"[10]; at 0.000305 µM, OCI-C5x cells, without rucaparib",108% (inactive)
same,viability,"[10]; at 0.000305 µM, OCI-P5x cells, with rucaparib 20 µM, 100% = cells with rucaparib alone",113% (inactive)
same,viability,"[10]; at 0.000305 µM, OCI-P5x cells, without rucaparib",109% (inactive)
same,viability,"[10]; at 0.00122 µM, OCI-C5x cells, with rucaparib 10 µM, 100% = cells with rucaparib alone",112% (inactive)
same,viability,"[10]; at 0.00122 µM, OCI-C5x cells, without rucaparib",101% (inactive)
same,viability,"[10]; at 0.00122 µM, OCI-P5x cells, with rucaparib 20 µM, 100% = cells with rucaparib alone",110% (inactive)
same,viability,"[10]; at 0.00122 µM, OCI-P5x cells, without rucaparib",106% (inactive)
same,viability,"[10]; at 0.00488 µM, OCI-C5x cells, with rucaparib 10 µM, 100% = cells with rucaparib alone",107% (inactive)
same,viability,"[10]; at 0.00488 µM, OCI-C5x cells, without rucaparib",98.7% (active)
same,viability,"[10]; at 0.00488 µM, OCI-P5x cells, with rucaparib 20 µM, 100% = cells with rucaparib alone",110% (inactive)
same,viability,"[10]; at 0.00488 µM, OCI-P5x cells, without rucaparib",106% (inactive)
same,viability,"[10]; at 0.0195 µM, OCI-C5x cells, with rucaparib 10 µM, 100% = cells with rucaparib alone",94.4% (active)
same,viability,"[10]; at 0.0195 µM, OCI-C5x cells, without rucaparib",103% (inactive)
same,viability,"[10]; at 0.0195 µM, OCI-P5x cells, with rucaparib 20 µM, 100% = cells with rucaparib alone",106% (inactive)
same,viability,"[10]; at 0.0195 µM, OCI-P5x cells, without rucaparib",99.3% (active)
same,viability,"[10]; at 0.0781 µM, OCI-C5x cells, with rucaparib 10 µM, 100% = cells with rucaparib alone",75.5% (active)
same,viability,"[10]; at 0.0781 µM, OCI-C5x cells, without rucaparib",70.5% (active)
same,viability,"[10]; at 0.0781 µM, OCI-P5x cells, with rucaparib 20 µM, 100% = cells with rucaparib alone",91.7% (active)
same,viability,"[10]; at 0.0781 µM, OCI-P5x cells, without rucaparib",70.7% (active)
same,viability,"[10]; at 0.313 µM, OCI-C5x cells, with rucaparib 10 µM, 100% = cells with rucaparib alone",74.5% (active)
same,viability,"[10]; at 0.313 µM, OCI-C5x cells, without rucaparib",82.5% (active)
same,viability,"[10]; at 0.313 µM, OCI-P5x cells, with rucaparib 20 µM, 100% = cells with rucaparib alone",87.4% (active)
same,viability,"[10]; at 0.313 µM, OCI-P5x cells, without rucaparib",63.8% (active)
same,viability,"[10]; at 1.25 µM, OCI-C5x cells, with rucaparib 10 µM, 100% = cells with rucaparib alone",76.8% (active)
same,viability,"[10]; at 1.25 µM, OCI-C5x cells, without rucaparib",77% (active)
same,viability,"[10]; at 1.25 µM, OCI-P5x cells, with rucaparib 20 µM, 100% = cells with rucaparib alone",82.8% (active)
same,viability,"[10]; at 1.25 µM, OCI-P5x cells, without rucaparib",56.7% (active)
same,viability,"[10]; at 5 µM, OCI-C5x cells, with rucaparib 10 µM, 100% = cells with rucaparib alone",42.9% (active)
same,viability,"[10]; at 5 µM, OCI-C5x cells, without rucaparib",34.9% (active)
same,viability,"[10]; at 5 µM, OCI-P5x cells, with rucaparib 20 µM, 100% = cells with rucaparib alone",78.6% (active)
same,viability,"[10]; at 5 µM, OCI-P5x cells, without rucaparib",39% (active)
